Measurements from ChEMBL document CHEMBL3988442, “University of Dundee, Small-Polar-MMV Screening Library” (2021).
Screen size: about 48,000 compounds; about 13,000 (27%) showed an effect of 50% or more. The list shows a part of the results.

system: Wolbachia pipientis; assay: Anti-Wolbachia Cell-Based Screen; type: functional; parameters: scale not given: in the data most compounds retested in dose-response had high values; details: 5 µM

Structure (SMILES) | Percent Effect [%]
Cc1nc(CN2C(=O)CC[C@@H]3[C@H]2CCN3C(=O)c2ccno2)cs1 | 0.107
O=C(NC1CCN(c2ncccn2)CC1)c1cc2c(cc1O)CCCC2 | 1.017
CCCC(N)CNS(=O)(=O)Cc1cccc(C#N)c1.Cl (stereo not drawn) | -1.555
Cc1cc(C)c2ncn(CC(C)(C)CO)c(=O)c2c1 | 2.019
CS(=O)(=O)NC1CCCN(C(=O)NCc2cccc(F)c2)C1 (stereo not drawn) | 119.2
COCCN(C)CC(=O)N1C[C@@H](C)[C@](O)(C(C)C)C1 | 89.33
CNC(=O)C1CCCCN1C(=O)c1cn(CCOC)c2ccccc12 (stereo not drawn) | -5.579
CNS(=O)(=O)c1cccc(CNC(=O)c2cnn(C)c2C)c1 | -2.681
Fc1ccc(CN2CCOCC3(CCN(Cc4nccs4)C3)C2)cc1.O=C(O)C(F)(F)F.O=C(O)C(F)(F)F (stereo not drawn) | 2.438
CC(C)N1CC[C@H]2[C@H](C[C@@H](Cn3cncn3)N2c2nccs2)C1.O=C(O)C(F)(F)F.O=C(O)C(F)(F)F | 110.1
CN(Cc1ccccn1)C(=O)Nc1cc(C(F)(F)F)c[nH]c1=O | 11.49
CC(=O)N1CCCC(c2nc(-c3ccccc3)c[nH]2)C1 (stereo not drawn) | -5.299
COc1ccc(-c2nonc2N)cc1 | 116.2
CCC[C@H]1CN(S(=O)(=O)c2ccccc2)C[C@@H]1N | -22.4
Cc1ccc(N2CCC3(CCN(Cc4csc(C)n4)C3=O)C2)nn1 (stereo not drawn) | 95.91
CC(C)c1nccn1-c1nccnc1C1CCCN1Cc1cccnc1 (stereo not drawn) | 125.6
COc1nccc(N2CCN(Cc3ccc(C)cc3)C(=O)C2)c1C#N | 5.242
CN(C)c1ncc2c(n1)CCCC2NC(=O)C1CC1 (stereo not drawn) | 13.73
O=C(c1c[nH]c2ncccc12)N1CCC(COc2ccccc2)CC1 | -0.9312
CC(C)(O)CN1CCN(C(=O)COC2CCCC2)CC1 | -11.71
O=S1(=O)COCCN1Cc1ccc(F)cc1Cl | 116.6
CN(Cc1nc(Cc2cccc(C(F)(F)F)c2)no1)CC1CCCCO1 (stereo not drawn) | 99.9
CSCC(=O)N1C[C@@H](C)[C@](O)(C(C)C)C1 | 100.1
c1cncc(COCC2CN(Cc3ccncc3)Cc3ccnn3C2)c1 (stereo not drawn) | -8.453
FC(F)(F)CCc1ccnc(N[C@H]2CC[C@H](n3cnnc3)CC2)n1 | -3.85
CC(C)NC(=O)N1C[C@H]2C[C@H](C(=O)NCc3ccccc3)[C@@H](C1)O2 | -9.895
FC(F)(F)c1[nH]nc2c1CN(Cc1ccccc1)CC2 | -6.07

Structure (SMILES) | Percent Effect [%]
Cc1cccc(CO[C@@H]2C[C@H]3CN(C(=O)c4cnccn4)CCN3C2)n1 | -10.31
CCNC(=O)N(C)C1CCCc2nc(C)sc21 (stereo not drawn) | 9.089
Cc1ccc2nc(C3CCCN3Cc3scnc3C)[nH]c2c1 (stereo not drawn) | -7.773
CC(C)CN1CCS(=O)(=O)[C@@H]2CCN(S(=O)(=O)CC(C)C)CC[C@@H]21.O=C(O)C(F)(F)F | -0.8095
CN1CCCC2(C1)CN(C(=O)C1CCCCC1)CCO2 (stereo not drawn) | -29.79
COc1ccc2cc(CN(C)C(C)c3nc(C(C)(C)C)no3)ccc2c1 (stereo not drawn) | -2.359
CC1c2ncc(COCC3CCOCC3)n2CCN1S(C)(=O)=O (stereo not drawn) | -5.189
Cc1noc(C)c1CC(=O)NCC(CC(C)C)N1CCOCC1 (stereo not drawn) | -1.173
c1ccc(-c2nc3c(c(NCCn4cccc4)n2)CCNCC3)nc1 | -2.581
Cc1cc(CN2CCC(CNC(=O)c3ccc(C#N)cc3)C2)[nH]n1 (stereo not drawn) | -6.827
COCCSc1ccc(C(C)NC(=O)Nc2cn[nH]c2)cc1 (stereo not drawn) | -2.849
CC(C)(C)c1ccc2c(c1)CCN2C(=O)c1[nH]c(=O)[nH]c(=O)c1N | 1.564
Cn1nnc2c1CCN(Cc1ccncc1)C2COCc1ccccc1.O=C(O)C(F)(F)F.O=C(O)C(F)(F)F (stereo not drawn) | 7.235
O=S(=O)(c1cccnc1)N1CCN(CCn2ccnc2)CC1 | 2.586
CC(=O)NCc1ccc(S(=O)(=O)NC(=O)c2ccc3c(c2)CCO3)s1 | -11.39
COC(=O)c1ccc(NC(C)c2ccc3c(c2)CCC(=O)N3)nn1 (stereo not drawn) | 54.02
Cc1csc(C(C)(C)NCCNS(C)(=O)=O)n1 | -2.878
O=C(c1ccco1)N1CCCC(c2cc(C(F)(F)F)n3ncnc3n2)C1 (stereo not drawn) | 95.67
COc1cc(-c2cc(OC)c(OC)c(OC)c2)ncn1 | 111
CC(C)CCOCCNC(=O)Nc1cc(C(F)(F)F)c[nH]c1=O | -4.49
O=S(=O)(C1CC1)N1CCC2(CN(c3ncccn3)C2)C1 | -12.56
Cc1[nH]c2ccccc2c1-c1ccnc(N[C@H](CO)CC(C)C)n1 | 64.61
Cc1csc(N(C)C(=O)C2CC(=O)N(c3ccccc3F)C2)n1 (stereo not drawn) | 1.281
CC(NC(=O)NCC1(N2CCCCC2)CCCCC1)c1nncn1C (stereo not drawn) | 3.494
CCc1nc2c(NCC3COc4cc(OC)ccc4C3)ncnc2o1 (stereo not drawn) | -96.33
Cc1cnn(CCNCc2ccc(C#N)cc2F)c1 | -2.376
